# Laboratory results taken from ChEMBL document CHEMBL2218924, “A broad activity screen in support of a chemogenomic map for kinase signalling research and drug discovery” (Biochem J, 2013).
# Key:
# [1] = biological target: T1, Muscle, skeletal receptor tyrosine-protein kinase (Homo sapiens) (UniProt O15146); settings: at 1 µM
# T1 sequence (whole entry): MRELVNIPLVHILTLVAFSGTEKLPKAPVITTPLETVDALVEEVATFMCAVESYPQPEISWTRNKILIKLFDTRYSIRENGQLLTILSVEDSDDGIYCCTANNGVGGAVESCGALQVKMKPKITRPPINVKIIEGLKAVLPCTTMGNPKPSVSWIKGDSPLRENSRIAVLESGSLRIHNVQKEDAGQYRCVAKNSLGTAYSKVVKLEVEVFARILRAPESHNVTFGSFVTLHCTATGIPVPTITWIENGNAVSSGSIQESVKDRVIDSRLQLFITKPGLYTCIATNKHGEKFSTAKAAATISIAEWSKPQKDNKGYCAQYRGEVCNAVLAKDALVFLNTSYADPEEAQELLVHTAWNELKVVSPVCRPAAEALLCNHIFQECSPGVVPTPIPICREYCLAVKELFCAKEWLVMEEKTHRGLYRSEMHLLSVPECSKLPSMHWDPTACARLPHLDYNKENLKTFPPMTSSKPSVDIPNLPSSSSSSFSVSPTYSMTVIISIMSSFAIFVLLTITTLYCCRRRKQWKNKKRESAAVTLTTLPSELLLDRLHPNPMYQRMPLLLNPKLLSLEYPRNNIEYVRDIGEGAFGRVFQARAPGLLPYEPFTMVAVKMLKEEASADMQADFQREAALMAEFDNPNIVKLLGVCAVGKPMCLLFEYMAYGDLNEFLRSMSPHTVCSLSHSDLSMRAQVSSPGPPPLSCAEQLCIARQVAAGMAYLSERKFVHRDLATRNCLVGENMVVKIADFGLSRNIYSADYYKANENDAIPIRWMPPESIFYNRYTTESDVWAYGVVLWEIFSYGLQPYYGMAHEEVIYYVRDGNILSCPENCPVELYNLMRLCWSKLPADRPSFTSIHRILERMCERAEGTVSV
# [2] = biological target: T1, Muscle, skeletal receptor tyrosine-protein kinase (Homo sapiens); settings: at 10 µM
# [3] = biological target: T2, Serine/threonine-protein kinase Nek11 (Homo sapiens) (UniProt Q8NG66); settings: at 1 µM
# T2 sequence (whole entry): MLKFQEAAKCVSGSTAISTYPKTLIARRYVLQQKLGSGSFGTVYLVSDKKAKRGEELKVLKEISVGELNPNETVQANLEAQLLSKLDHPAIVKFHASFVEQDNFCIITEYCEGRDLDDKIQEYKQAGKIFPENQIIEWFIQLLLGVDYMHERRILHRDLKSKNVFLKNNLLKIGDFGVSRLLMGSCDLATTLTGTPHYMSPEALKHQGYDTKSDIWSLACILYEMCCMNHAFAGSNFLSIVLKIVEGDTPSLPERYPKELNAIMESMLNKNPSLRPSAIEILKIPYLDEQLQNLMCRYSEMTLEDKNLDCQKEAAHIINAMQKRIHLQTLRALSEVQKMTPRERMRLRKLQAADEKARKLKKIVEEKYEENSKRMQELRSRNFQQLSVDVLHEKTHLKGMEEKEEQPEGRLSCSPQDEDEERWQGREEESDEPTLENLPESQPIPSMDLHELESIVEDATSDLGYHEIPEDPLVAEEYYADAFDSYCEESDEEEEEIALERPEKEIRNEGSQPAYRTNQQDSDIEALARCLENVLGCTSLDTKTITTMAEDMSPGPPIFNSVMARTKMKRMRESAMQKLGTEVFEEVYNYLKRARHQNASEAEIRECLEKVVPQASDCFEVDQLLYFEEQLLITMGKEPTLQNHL
# [4] = biological target: T2, Serine/threonine-protein kinase Nek11 (Homo sapiens); settings: at 10 µM
# [5] = biological target: T3, Serine/threonine-protein kinase Nek2 (Homo sapiens) (UniProt P51955); settings: at 1 µM
# T3 sequence (whole entry): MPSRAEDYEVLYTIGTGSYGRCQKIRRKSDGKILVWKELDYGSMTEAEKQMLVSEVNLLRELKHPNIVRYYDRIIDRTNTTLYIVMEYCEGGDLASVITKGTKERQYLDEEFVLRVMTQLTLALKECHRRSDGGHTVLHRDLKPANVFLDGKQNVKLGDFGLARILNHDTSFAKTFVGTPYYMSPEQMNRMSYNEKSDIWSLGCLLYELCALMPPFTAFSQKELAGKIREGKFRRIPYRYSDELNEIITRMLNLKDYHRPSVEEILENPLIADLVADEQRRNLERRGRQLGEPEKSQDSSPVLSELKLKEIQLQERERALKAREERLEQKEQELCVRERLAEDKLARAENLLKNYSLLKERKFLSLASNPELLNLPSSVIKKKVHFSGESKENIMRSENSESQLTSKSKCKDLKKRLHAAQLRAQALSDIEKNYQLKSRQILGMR
# [6] = biological target: T3, Serine/threonine-protein kinase Nek2 (Homo sapiens); settings: at 10 µM
# [7] = biological target: T4, Serine/threonine-protein kinase Nek3 (Homo sapiens) (UniProt P51956); settings: at 10 µM
# T4 sequence (whole entry): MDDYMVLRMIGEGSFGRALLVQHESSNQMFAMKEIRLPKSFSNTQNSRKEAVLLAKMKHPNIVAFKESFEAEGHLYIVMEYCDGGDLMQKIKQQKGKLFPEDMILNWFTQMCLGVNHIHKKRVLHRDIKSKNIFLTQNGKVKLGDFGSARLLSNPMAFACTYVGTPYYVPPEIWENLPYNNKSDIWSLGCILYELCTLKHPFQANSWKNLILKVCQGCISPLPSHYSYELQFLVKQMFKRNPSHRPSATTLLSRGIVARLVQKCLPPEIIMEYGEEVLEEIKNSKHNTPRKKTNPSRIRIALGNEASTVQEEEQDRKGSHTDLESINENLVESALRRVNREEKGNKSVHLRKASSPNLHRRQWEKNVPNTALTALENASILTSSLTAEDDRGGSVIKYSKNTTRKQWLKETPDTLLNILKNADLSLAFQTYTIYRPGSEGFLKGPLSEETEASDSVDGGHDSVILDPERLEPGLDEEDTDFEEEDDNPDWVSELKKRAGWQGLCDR
# [8] = biological target: Serine/threonine-protein kinase tousled-like 2 (Homo sapiens) (UniProt Q86UE8); settings: at 1 µM
# [9] = biological target: Serine/threonine-protein kinase tousled-like 2 (Homo sapiens) (UniProt Q86UE8); settings: at 10 µM
# [10] = biological target: T5, Testis-specific serine/threonine-protein kinase 1 (Homo sapiens) (UniProt Q9BXA7); settings: at 1 µM
# T5 sequence (whole entry): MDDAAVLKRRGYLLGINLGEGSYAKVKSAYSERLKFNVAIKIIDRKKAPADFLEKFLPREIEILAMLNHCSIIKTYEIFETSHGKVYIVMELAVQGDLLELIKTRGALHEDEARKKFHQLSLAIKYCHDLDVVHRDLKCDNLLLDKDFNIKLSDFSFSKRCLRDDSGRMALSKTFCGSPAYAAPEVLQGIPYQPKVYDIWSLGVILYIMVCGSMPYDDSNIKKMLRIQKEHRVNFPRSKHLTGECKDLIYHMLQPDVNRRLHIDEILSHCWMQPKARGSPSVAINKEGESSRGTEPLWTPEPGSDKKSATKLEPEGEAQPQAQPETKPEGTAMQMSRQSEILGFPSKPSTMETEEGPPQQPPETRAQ
# [11] = biological target: T5, Testis-specific serine/threonine-protein kinase 1 (Homo sapiens); settings: at 10 µM
# [12] = biological target: T6, Testis-specific serine/threonine-protein kinase 2 (Homo sapiens) (UniProt Q96PF2); settings: at 10 µM
# T6 sequence (whole entry): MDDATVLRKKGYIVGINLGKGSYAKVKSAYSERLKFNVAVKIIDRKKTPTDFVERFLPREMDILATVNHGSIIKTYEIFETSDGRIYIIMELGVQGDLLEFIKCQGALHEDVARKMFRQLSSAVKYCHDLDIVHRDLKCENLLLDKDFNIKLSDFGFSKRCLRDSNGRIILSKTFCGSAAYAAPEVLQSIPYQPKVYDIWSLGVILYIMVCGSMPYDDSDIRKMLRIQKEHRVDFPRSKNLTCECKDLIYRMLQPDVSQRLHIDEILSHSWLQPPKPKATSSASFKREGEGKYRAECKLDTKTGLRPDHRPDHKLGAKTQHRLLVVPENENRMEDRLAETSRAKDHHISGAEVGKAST
# [13] = biological target: T7, Tyrosine-protein kinase Tec (Homo sapiens) (UniProt P42680); settings: at 1 µM
# T7 sequence (whole entry): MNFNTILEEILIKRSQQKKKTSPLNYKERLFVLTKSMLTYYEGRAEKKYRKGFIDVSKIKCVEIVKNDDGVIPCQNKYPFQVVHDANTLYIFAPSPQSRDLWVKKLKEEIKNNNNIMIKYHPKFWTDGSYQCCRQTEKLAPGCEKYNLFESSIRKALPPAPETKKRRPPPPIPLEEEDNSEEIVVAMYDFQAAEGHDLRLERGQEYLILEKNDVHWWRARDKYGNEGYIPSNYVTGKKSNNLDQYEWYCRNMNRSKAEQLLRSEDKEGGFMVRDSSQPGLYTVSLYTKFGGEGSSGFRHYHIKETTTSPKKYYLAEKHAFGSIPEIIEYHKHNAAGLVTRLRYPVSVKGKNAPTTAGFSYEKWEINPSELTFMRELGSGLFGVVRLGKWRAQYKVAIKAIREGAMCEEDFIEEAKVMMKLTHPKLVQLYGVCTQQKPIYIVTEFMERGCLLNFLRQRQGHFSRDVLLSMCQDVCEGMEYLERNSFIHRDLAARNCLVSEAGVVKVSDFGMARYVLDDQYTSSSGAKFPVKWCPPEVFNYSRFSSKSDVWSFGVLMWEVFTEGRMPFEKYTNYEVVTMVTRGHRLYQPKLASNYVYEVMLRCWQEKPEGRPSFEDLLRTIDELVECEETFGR
# [14] = biological target: T7, Tyrosine-protein kinase Tec (Homo sapiens); settings: at 10 µM
# [15] = biological target: Angiopoietin-1 receptor (Homo sapiens) (UniProt Q02763); settings: at 1 µM
# [16] = biological target: Angiopoietin-1 receptor (Homo sapiens) (UniProt Q02763); settings: at 10 µM
# [17] = biological target: High affinity nerve growth factor receptor (Homo sapiens) (UniProt P04629); settings: at 1 µM
# [18] = biological target: High affinity nerve growth factor receptor (Homo sapiens) (UniProt P04629); settings: at 10 µM
# [19] = biological target: BDNF/NT-3 growth factors receptor (Homo sapiens) (UniProt Q16620); settings: at 1 µM
# [20] = biological target: T4, Serine/threonine-protein kinase Nek3 (Homo sapiens); settings: at 1 µM
# Sequence of BDNF/NT-3 growth factors receptor (Homo sapiens) (Q16620 32-822 limits assumed): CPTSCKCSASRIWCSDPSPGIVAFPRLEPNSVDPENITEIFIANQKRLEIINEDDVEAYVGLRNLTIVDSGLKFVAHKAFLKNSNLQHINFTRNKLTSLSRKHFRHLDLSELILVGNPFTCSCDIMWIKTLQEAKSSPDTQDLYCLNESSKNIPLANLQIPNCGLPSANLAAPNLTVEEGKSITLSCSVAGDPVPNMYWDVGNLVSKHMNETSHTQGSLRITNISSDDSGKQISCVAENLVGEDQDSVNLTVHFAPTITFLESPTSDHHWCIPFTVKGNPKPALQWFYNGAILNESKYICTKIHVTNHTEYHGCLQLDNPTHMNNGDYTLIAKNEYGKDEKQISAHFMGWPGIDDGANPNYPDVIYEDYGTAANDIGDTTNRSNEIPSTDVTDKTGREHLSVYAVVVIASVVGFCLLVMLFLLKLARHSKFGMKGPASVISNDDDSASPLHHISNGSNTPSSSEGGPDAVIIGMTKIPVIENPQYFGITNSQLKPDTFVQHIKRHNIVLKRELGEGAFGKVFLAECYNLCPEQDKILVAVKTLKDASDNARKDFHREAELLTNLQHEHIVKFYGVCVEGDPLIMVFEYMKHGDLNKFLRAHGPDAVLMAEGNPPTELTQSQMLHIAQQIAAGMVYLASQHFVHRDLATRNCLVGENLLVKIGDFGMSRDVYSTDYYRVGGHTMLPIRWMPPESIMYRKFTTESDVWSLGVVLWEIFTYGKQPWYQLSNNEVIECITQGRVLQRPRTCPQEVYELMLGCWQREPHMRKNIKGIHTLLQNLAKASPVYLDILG
# Sequence of Serine/threonine-protein kinase tousled-like 2 (Homo sapiens) (Q86UE8 whole entry, looked up): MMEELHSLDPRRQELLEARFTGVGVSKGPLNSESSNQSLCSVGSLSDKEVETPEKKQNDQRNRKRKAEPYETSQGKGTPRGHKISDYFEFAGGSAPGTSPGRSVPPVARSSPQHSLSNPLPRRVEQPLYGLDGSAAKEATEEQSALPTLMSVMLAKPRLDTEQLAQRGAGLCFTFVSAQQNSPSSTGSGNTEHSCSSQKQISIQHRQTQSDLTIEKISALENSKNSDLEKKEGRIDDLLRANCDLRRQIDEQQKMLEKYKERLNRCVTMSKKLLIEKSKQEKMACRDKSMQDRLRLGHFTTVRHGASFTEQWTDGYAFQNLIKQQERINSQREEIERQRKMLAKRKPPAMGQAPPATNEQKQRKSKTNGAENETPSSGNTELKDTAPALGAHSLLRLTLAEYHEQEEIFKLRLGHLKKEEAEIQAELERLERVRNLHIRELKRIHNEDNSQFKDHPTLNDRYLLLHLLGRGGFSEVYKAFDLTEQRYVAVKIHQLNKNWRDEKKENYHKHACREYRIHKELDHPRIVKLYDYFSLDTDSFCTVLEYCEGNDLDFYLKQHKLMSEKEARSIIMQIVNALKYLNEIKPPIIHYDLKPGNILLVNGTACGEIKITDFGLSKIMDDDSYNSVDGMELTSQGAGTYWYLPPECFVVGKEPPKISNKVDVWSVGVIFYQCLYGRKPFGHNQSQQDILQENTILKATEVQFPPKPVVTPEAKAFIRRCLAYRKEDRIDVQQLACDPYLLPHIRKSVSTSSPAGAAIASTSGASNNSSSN
# Sequence of High affinity nerve growth factor receptor (Homo sapiens) (P04629 33-796 limits assumed): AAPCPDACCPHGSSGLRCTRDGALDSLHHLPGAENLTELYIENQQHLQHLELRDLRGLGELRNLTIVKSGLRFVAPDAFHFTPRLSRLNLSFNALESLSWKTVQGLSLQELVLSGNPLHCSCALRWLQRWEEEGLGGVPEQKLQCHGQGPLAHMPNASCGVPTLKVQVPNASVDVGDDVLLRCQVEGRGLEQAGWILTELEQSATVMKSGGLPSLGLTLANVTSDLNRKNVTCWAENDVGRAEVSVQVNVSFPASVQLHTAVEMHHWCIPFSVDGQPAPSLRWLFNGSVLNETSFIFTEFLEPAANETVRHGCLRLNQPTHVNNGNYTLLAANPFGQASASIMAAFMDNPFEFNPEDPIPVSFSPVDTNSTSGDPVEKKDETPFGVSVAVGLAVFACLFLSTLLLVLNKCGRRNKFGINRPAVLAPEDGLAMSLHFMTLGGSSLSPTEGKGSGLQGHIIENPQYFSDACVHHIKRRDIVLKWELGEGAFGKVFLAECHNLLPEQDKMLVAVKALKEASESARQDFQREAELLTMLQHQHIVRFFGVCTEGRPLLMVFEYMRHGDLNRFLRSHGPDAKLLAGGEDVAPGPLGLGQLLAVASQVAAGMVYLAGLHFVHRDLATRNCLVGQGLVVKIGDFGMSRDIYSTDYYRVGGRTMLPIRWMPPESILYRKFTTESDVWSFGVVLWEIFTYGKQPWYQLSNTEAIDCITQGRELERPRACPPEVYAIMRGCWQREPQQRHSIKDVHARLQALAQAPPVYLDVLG
# Sequence of Angiopoietin-1 receptor (Homo sapiens) (Q02763 whole entry): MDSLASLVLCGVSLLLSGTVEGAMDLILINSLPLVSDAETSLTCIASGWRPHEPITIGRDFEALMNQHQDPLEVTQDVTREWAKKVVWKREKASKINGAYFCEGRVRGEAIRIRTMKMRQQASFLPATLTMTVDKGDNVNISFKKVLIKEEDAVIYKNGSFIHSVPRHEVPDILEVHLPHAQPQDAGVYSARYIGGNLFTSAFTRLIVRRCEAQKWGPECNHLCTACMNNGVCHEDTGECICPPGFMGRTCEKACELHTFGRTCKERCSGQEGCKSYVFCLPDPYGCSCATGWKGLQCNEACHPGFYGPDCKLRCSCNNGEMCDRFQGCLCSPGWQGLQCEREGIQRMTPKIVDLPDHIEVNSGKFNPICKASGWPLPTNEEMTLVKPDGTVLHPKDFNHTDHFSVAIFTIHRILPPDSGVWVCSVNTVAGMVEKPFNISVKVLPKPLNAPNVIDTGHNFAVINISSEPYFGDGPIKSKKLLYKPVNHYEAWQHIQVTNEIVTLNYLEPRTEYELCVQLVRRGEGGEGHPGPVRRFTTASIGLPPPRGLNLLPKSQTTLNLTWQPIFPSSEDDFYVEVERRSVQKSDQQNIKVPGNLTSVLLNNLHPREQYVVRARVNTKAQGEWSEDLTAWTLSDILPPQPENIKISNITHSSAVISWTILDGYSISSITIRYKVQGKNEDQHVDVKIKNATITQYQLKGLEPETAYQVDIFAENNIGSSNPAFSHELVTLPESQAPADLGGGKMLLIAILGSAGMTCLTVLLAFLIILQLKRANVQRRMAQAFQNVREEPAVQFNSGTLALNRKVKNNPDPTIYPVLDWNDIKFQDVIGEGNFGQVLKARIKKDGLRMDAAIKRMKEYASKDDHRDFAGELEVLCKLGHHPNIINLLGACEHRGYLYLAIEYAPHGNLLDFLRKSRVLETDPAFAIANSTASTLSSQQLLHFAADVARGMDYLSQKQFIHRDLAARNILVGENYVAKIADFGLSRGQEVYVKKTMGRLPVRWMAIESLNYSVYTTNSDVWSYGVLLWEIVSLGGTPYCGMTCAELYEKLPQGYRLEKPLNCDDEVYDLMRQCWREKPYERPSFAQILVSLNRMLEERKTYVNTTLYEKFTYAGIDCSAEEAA
Compound,residual activity [1] [%],residual activity [2] [%],residual activity [3] [%],residual activity [4] [%],residual activity [5] [%],residual activity [6] [%],residual activity [7] [%],residual activity [8] [%],residual activity [9] [%],residual activity [10] [%],residual activity [11] [%],residual activity [12] [%],residual activity [13] [%],residual activity [14] [%],residual activity [15] [%],residual activity [16] [%],residual activity [17] [%],residual activity [18] [%],residual activity [19] [%],residual activity [20] [%]
Cc1cc2ncc(-c3ccccc3)nc2cc1C,101,75,97,93,92,105,93,103,99,101,97,91,90,71,98,89,106,81,94,–
c1ccc(-c2n[nH]c3c2oc2ccccc23)cc1,14,0,–,–,91,99,–,98,86,–,82,96,–,76,83,58,32,2,45,–
Cc1cc(Nc2nc(-c3ccccc3)nc3ccccc23)n[nH]1,21,4,66,50,–,66,78,62,17,72,25,67,38,4,77,6,-2,-1,1,76
COc1cc2ncc(-c3ccccc3)nc2cc1OC,–,–,87,–,94,100,85,–,–,–,92,84,96,63,–,80,39,-1,54,125
Cc1cccc(-c2[nH]c(C(C)(C)C)nc2-c2ccc3c(c2)OCO3)n1,98,87,80,107,88,95,–,96,95,101,90,94,97,91,101,83,92,106,–,–
Cn1nc2c3c(cccc31)C(=O)c1ccccc1-2,75,81,48,55,95,84,91,95,–,100,79,76,90,69,104,79,46,9,–,74
CN(C)CCCn1cc(C2=C(c3c[nH]c4ccccc34)C(=O)NC2=O)c2ccccc21,134,74,72,59,–,105,90,21,2,86,37,–,113,65,120,60,48,13,36,–
O=C1c2ccccc2-[n+]2ccc3c([nH]c4ccccc43)c21,85,88,48,44,90,87,90,80,83,90,89,86,77,74,90,78,83,47,89,88
O=C(O)c1ccc2c3c1cccc3c(=O)n1c3ccccc3nc21,105,94,80,93,123,102,97,104,97,106,79,108,99,82,106,99,78,19,86,93
CO[C@@H]1[C@H](N(C)C(=O)c2ccccc2)C[C@H]2O[C@]1(C)n1c3ccccc3c3c4c(c5c6ccccc6n2c5c31)C(=O)NC4,32,13,47,49,82,86,37,–,72,15,6,30,85,40,133,73,0,-1,23,102
N#CCCc1ccc2c(c1)-c1[nH]c3ccc([N+](=O)[O-])cc3c1CC(=O)N2,68,32,–,72,–,–,67,–,–,39,21,–,–,29,–,–,54,23,71,79
CC(=O)O/N=C1\C(=C2\C(=O)Nc3cc(Br)ccc32)Nc2ccccc21,73,51,60,67,101,87,84,92,86,92,86,92,59,21,86,87,6,0,29,82
c1ccc(-c2n[nH]cc2-c2ccnc3ccccc23)nc1,105,79,98,96,82,101,–,96,99,91,92,93,88,91,91,90,72,76,–,–
COc1cccc(-c2cc(=O)c3ccccc3o2)c1N,104,97,64,78,98,102,101,98,101,103,89,86,87,91,108,106,99,92,105,93
